Test results: the supplement of paper PMC6555819

Experiments:
Test in all cases: PBM binding z-score (relative to random genomic background probes); higher = stronger binding; sequences stand for … in GC…GCGATTGACAGCGTAGAATGAAGG
[1] = system: RARb homodimer (NR concentration 270 nM)
Procedure, shortened: (§1)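 Custom Agilent 4×180K protein-binding microarrays carried double-stranded probes, each with a 34-nt variable region. These regions held direct-repeat seeds, single-nucleotide variants, half-site ablations and random human genomic background sequences. Ligand-free nuclear receptor dimers were incubated on the arrays for 1 h, antibodies against each partner (one per run) detected binding, and scanned fluorescence was regression-normalized. Binding z-scores take the random background probes as reference.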

[2] = system: RARg:RXRa (NR concentration 270 nM, RXRa partner concentration 90 nM)
Procedure, shortened: as §1

[3] = system: RARg homodimer (NR concentration 270 nM)
Procedure, shortened: as §1

[4] = system: RXRa DBDmut IVT, anti-RXR (DBD mutation: RXRa K156A/R161A, NR concentration 90 nM)
Procedure, shortened: as §1

[5] = system: RXRa homodimer (NR concentration 180 nM)
Procedure, shortened: as §1

[6] = system: THRa:RXRa (NR concentration 90 nM, RXRa partner concentration 90 nM)
Procedure, shortened: as §1

[7] = system: THRa homodimer (NR concentration 90 nM)
Procedure, shortened: as §1

[8] = system: VDR homodimer (NR concentration 270 nM)
Procedure, shortened: as §1

Sequence	PBM binding z-score [1]	PBM binding z-score [2]	PBM binding z-score [3]	PBM binding z-score [4]	PBM binding z-score [5]	PBM binding z-score [6]	PBM binding z-score [7]	PBM binding z-score [8]
AATACAGGGTCATCGTATGCCAGAGTACGCACAG	3.1	5.61	4.95	3.42	6.33	3.67	1.21	3.64
TCATATAGGTAATACAGCTGAAAGTCGGCATCTA	-0.493	0.294	0.383	1.69	0.684	-0.0502	-0.127	-0.525
ACAGACAGGTGAGCGAAGGTAACTCAGCTGGACG	0.0254	0.199	0.463	-0.651	0.258	1.74	-0.377	-0.771
TAGCCTAGGTCATGGGCCAGTACACCACGCGAAC	2.88	4.3	4.65	0.275	3.7	2.99	1.48	0.985
TCTTGTAGAGCAATAGAGGTTAAGAAAGTGCGCT	0.76	0.413	0.158	-0.107	0.858	1.76	-1.07	-0.332
TCTTGTAGATCAAGCAGGTTAGGAAAGCCTGAGT	0.012	-0.289	-0.589	0.37	-0.0446	0.0299	-0.467	0.231
ACAGACAGGTGAGTGAAGGTAATTCAGCTGGACG	-0.0285	0.335	0.578	-0.442	0.191	1.25	-0.521	-0.158
